Test results: the supplement of paper PMC3342239
Where a name gives a salt, the structure may show the parent alone.

Tested on: Saccharomyces cerevisiae
Assay: fraction of cells in G1 phase (DNA content, flow cytometry); higher = more cells with unreplicated DNA (G1 delay)
Conditions: temperature: 30 C; YPD; JTY2953 pdr5 snq2 (sensitized); drug added to: cultures diluted from stationary phase; 6-7 h
Summary of the method: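 S. cerevisiae in YPD at 30°C was treated with library drugs, with DMSO-only wells as reference. Sensitized JTY2953 cultures diluted 1∶200 from overnight received a final 20 µg/ml and were fixed after 6–7 h; other runs dosed dividing JTY2953 (fixed 6 h later) or BY4741 (4.33 h later). Ethanol-fixed cells were stained with SYTOX Green and 10,000 events read by flow cytometry. G1 fraction is the Dean-Jett-Fox G1 peak area over G1 plus G2/M areas.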

For CC(=O)OCC[N+](C)(C)C [Acetylcholine Cl] (136.789 µM), which “fraction of cells in G1 phase” value is on record?
The value was 0.483.

How did the “fraction of cells in G1 phase” value turn out when C[C@]12CC[C@@H]3c4ccc(O)cc4CC[C@H]3[C@@H]1CCC2=O [Estrone] (73.9714 µM) was run?
The value was 0.508.

For CCC(=O)O[C@@H](O[P@](=O)(CCCCc1ccccc1)CC(=O)N1C[C@H](C2CCCCC2)C[C@H]1C(=O)O)C(C)C [Fosinopril] (35.4813 µM), which “fraction of cells in G1 phase” value is on record?
Its value is 0.501.

How did the “fraction of cells in G1 phase” value turn out when CN(C)CCCSc1ccccc1NC(=O)/C=C/c1ccccc1 [Cinanserin] (58.7387 µM) was run?
Its value is 0.456.

How did the “fraction of cells in G1 phase” value turn out when Cc1cnc(C(=O)O)c[n+]1[O-] [Acipimox] (129.764 µM) was run?
Its value is 0.493.

Which “fraction of cells in G1 phase” value does the source give for CC(=O)CCCCn1c(=O)c2c(ncn2C)n(C)c1=O [Pentoxifylline] (71.8614 µM) here?
Its value is 0.487.

Which “fraction of cells in G1 phase” value does the source give for Nc1c2c(nc3ccccc13)CCCC2 [Tacrine HCl] (100.873 µM) here?
The value was 0.541.

How did the “fraction of cells in G1 phase” value turn out when COC(=O)N[C@H](C(=O)N[C@@H](Cc1ccccc1)[C@@H](O)CN(Cc1ccc(-c2ccccn2)cc1)NC(=O)[C@@H](NC(=O)OC)C(C)(C)C)C(C)(C)C [Atazanavir] (28.3739 µM) was run?
Its value is 0.525.

With O=C(N[C@H](CO)[C@H](O)c1ccc([N+](=O)[O-])cc1)C(Cl)Cl [Chloramphenicol] (61.8937 µM) as the compound, how does the “fraction of cells in G1 phase” value read?
Its value is 0.482.

For C=C1C[C@H]2[C@@H]3C=C(C)C4=CC(=O)CC[C@]4(C)[C@H]3CC[C@]2(C)[C@@]1(OC(C)=O)C(C)=O [Melengestrol acetate] (50.4374 µM), which “fraction of cells in G1 phase” value is on record?
The value was 0.569.

With Nc1nc(O)c2ncn(CCC(CO)CO)c2n1 [Penciclovir] (78.9694 µM) as the compound, how does the “fraction of cells in G1 phase” value read?
Its value is 0.461.

With CC1=C(/C=C/C(C)=C/C=C/C(C)=C/C(=O)O)C(C)(C)CCC1 [Retinoic acid] (66.5679 µM) as the compound, how does the “fraction of cells in G1 phase” value read?
The value was 0.524.

How did the “fraction of cells in G1 phase” value turn out when NCCC(O)(P(=O)(O)O)P(=O)(O)O [Pamidronic acid] (85.0806 µM) was run?
Its value is 0.476.

How did the “fraction of cells in G1 phase” value turn out when O=P(O)(O)C(O)(Cn1ccnc1)P(=O)(O)O [Zoledronic acid] (73.5045 µM) was run?
Its value is 0.486.

How did the “fraction of cells in G1 phase” value turn out when COC(=O)[C@@H]1[C@H]2C[C@H]3c4[nH]c5ccccc5c4CCN3C[C@@H]2CC[C@@H]1O [Yohimbine HCl] (51.164 µM) was run?
Its value is 0.524.

How did the “fraction of cells in G1 phase” value turn out when CC#CCC(C)[C@H](O)/C=C/[C@@H]1[C@H]2C/C(=C/CCCC(=O)O)C[C@H]2C[C@H]1O (stereo partly specified) [Iloprost] (55.4788 µM) was run?
Its value is 0.481.

With CC1(C)C[C@@H]1C(=O)N/C(=C\CCCCSC[C@H](N)C(=O)O)C(=O)O [Cilastatin] (55.7942 µM) as the compound, how does the “fraction of cells in G1 phase” value read?
The value was 0.484.

Which “fraction of cells in G1 phase” value does the source give for COc1ccc(C2CNC(=O)C2)cc1OC1CCCC1 (stereo unspecified) [Rolipram] (72.6347 µM) here?
Its value is 0.497.

CN1CCN2c3ccccc3Cc3ccccc3C2C1 (stereo unspecified) [Mianserin hcl] (75.6505 µM) was tested. Which “fraction of cells in G1 phase” value did it give?
The value was 0.471.

Which “fraction of cells in G1 phase” value does the source give for CC(=O)[C@@]1(O)CC[C@H]2[C@@H]3CCC4=CC(=O)CC[C@]4(C)[C@H]3CC[C@@]21C [17- hydroxyprogesterone] (60.5196 µM) here?
The value was 0.515.

Which “fraction of cells in G1 phase” value does the source give for Cn1c(=O)c2[nH]cnc2n(C)c1=O [Aminophylline] (111.008 µM) here?
The value was 0.49.

With CC(C)n1c(/C=C/[C@@H](O)C[C@@H](O)CC(=O)O)c(-c2ccc(F)cc2)c2ccccc21 [Fluvastatin Na] (48.6053 µM) as the compound, how does the “fraction of cells in G1 phase” value read?
Its value is 0.464.

CN(C)CCC[C@@]1(c2ccc(F)cc2)OCc2cc(C#N)ccc21 [Escitalopram] (61.652 µM) was tested. Which “fraction of cells in G1 phase” value did it give?
The value was 0.496.

With CC(C)NCC(O)COc1cccc2ccccc12 (stereo unspecified) [Propranolol] (77.1155 µM) as the compound, how does the “fraction of cells in G1 phase” value read?
Its value is 0.477.

Which “fraction of cells in G1 phase” value does the source give for CCC(NC(C)C)C(O)c1ccc(O)c2[nH]c(=O)ccc12 (stereo unspecified) [Procaterol hcl] (68.8787 µM) here?
The value was 0.526.

CNCCCC12CCC(c3ccccc31)c1ccccc12 [Maprotiline HCl] (72.0947 µM) was tested. Which “fraction of cells in G1 phase” value did it give?
Its value is 0.475.

For O=C(O)Cc1sc(-c2ccccc2)nc1-c1ccc(Cl)cc1 [Fentiazac] (60.6414 µM), which “fraction of cells in G1 phase” value is on record?
Its value is 0.533.

Which “fraction of cells in G1 phase” value does the source give for COc1cc2c3cc1Oc1cc(ccc1O)C[C@@H]1c4c(cc(OC)c(O)c4Oc4ccc(cc4)C[C@@H]3N(C)CC2)CC[N+]1(C)C [Tubocurarine Cl  (+)] (32.8004 µM) here?
Its value is 0.464.

How did the “fraction of cells in G1 phase” value turn out when Nc1nc2c(ncn2COCCO)c(=O)[nH]1 [Acycloguanosine] (88.8066 µM) was run?
The value was 0.472.

NS(=O)(=O)c1cc(C(=O)O)c(NCc2ccco2)cc1Cl [Furosemide] (60.4688 µM) was tested. Which “fraction of cells in G1 phase” value did it give?
The value was 0.459.

Which “fraction of cells in G1 phase” value does the source give for NC(=O)N1c2ccccc2C=Cc2ccccc21 [Carbamazepine] (84.6469 µM) here?
Its value is 0.483.
